Eight molecules from PubChem BioAssay (Tox21) can be followed below.

Inconclusive results are not listed. The source made the active and inactive calls. Unless noted, the call rests on the fitted dose curve.

Assay [1] is described as follows: Nuclear factor erythroid 2-related factor 2/antioxidant responsive element (Nrf2/ARE) small molecule agonists: qHTS cell viability counter screen in human keratinocytes (AID 1919968; active means well fitted curve in the direction sought with a large enough effect in the repeat runs; an effect the other way counts as inactive or inconclusive; further: nearly all actives have a fitted effect of over 55% in size; further: potency means the concentration at half of the fitted maximal effect). Put shortly:
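Seed 1,500 KeratinoSens cells per well, then incubate 5 h at 37 C/5% CO2. Add compounds in DMSO and incubate 23 h. Add CellTiter-Fluor, wait 1 h and read fluorescence.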

Assay [2] in a line: Nuclear factor erythroid 2-related factor 2/antioxidant responsive element (Nrf2/ARE) small molecule agonists: luciferase reporter gene qHTS assay in human keratinocytes (AID 1919969). Further: nearly all actives have a fitted effect of over 35% in size.
Assay [3] has as its target Gonadotropin-releasing hormone receptor (Homo sapiens) (UniProt P30968). Description: Human gonadotropin-releasing hormone receptor (GnRHR) small molecule agonists, calcium flux assay in GnRHR-HEK293 cells (AID 1920063). Further: nearly all actives have a fitted effect of over 35% in size. A digest of the protocol:
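Cells: HEK293 stably expressing human GnRHR. Steps: overnight (18 h) culture, 1 h calcium dye loading at 37 C, compound addition, kinetic fluorescence read at 480/540 nm. Each compound tested at 15 concentrations in triplicate.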
Background: Calcium assays in cells follow changes in intracellular calcium, usually with a dye or a luminescent sensor.

In assay [4] the target is KiSS-1 receptor (Homo sapiens) (UniProt Q969F8). Description: Human kisspeptin (KISS1R) small molecule agonists, calcium flux assay in KISS1R-HEK293 cells (AID 1920064; active means well fitted curve in the direction sought with a large enough effect in the repeat runs; an effect the other way counts as inactive or inconclusive). A digest of the protocol: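 Cells plated and incubated 18 h; dye added, 1 h at 37 C; compounds in DMSO pinned in; signal read at 480/540 nm every second for 3 min. Each compound tested at 15 concentrations in triplicate.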

Assay [5] is described as follows: G protein-coupled receptor (GPCR) small molecule agonists, calcium flux assay: HEK293 wild type cell line counter screen (AID 1920065). A digest of the protocol:
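Counter-screen of the Tox21 10K library for non-specific calcium release: dye-loaded cells received compounds in DMSO and were monitored by kinetic fluorescence (480/540 nm, 3 min). Fifteen concentrations, run in triplicate.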

The nature of assay [6]: p53 small molecule agonists, cell-based qHTS assay with human liver microsomes (AID 1963577). A digest of the protocol: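 In this qHTS, p53 response-element beta-lactamase cells receive test compound together with a microsome/NADPH activating system (0.5 mg/mL final each) and are incubated 16 h at 37 C before LiveBLAzer fluorescence detection.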
On the technique in general: qHTS replaces the single test concentration by a dilution series.

Assay [7] is described as follows: p53 small molecule agonists, cell-based qHTS assay with rat liver microsomes (AID 1963578). A digest of the protocol: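 Agonist mode in p53RE-bla reporter cells, with compounds co-incubated 16 h at 37 C alongside 0.5 mg/mL rat liver microsomes and 0.5 mg/mL NADPH (final), followed by a 2 h LiveBLAzer detection step.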
Assay [8] can be described thus: p53 small molecule agonists, cell-based qHTS assay with human liver microsomes: qHTS cell viability counter screen (AID 1963579). Further: nearly all actives have a fitted effect of over 45% in size. A digest of the protocol: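 Metabolically activated exposure: compounds, human liver microsomes and NADPH (0.5 mg/mL final apiece) were added to p53RE-bla cells seeded 5 h earlier, left 16 h at 37 C, and then assessed for viability by CellTiter-Glo luminescence.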

Assay [9] can be described thus: p53 small molecule agonists, cell-based qHTS assay with rat liver microsomes: qHTS cell viability counter screen (AID 1963580). Further: nearly all actives have a fitted effect of over 45% in size. Put shortly: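 In HCT-116 cells carrying a p53 response element-bla reporter, compounds were metabolically activated in situ by rat liver microsomes with NADPH over 16 h. Cell ATP content then served as the cytotoxicity measure.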
Assay [10] in a line: p53 small molecule agonists, cell-based qHTS assay: qHTS cell viability counter screen (AID 1963581). Further: nearly all actives have a fitted effect of over 45% in size. A digest of the protocol: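 Cells: HCT-116 with p53 response element-driven beta-lactamase. Treatment: 16 h, 37 C, compounds in DMSO. Read: CellTiter-Glo luminescence after 30 min RT.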
Assay [11] is described as follows: p53 small molecule agonists, cell-based qHTS assay (AID 1963582; active means well fitted activation curve with a large enough effect in the signal ratio in the repeat runs, not every such curve was filed as active; the % refers to the signal ratio). A digest of the protocol:
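Quantitative HTS in p53RE-bla cells: after a 5 h settling period, compounds delivered in DMSO were left on cells for 16 h at 37 C, and reporter induction was measured as fluorescence following 2 h substrate loading.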

For assay [12], the target named is 5-hydroxytryptamine receptor 2A (Homo sapiens) (UniProt P28223). The assay is described as follows: 5-hydroxytryptamine receptor 2A (HTR2A) small molecule agonists, cell-based qHTS assay (AID 1963587). Further: nearly all actives have a fitted effect of over 30% in size. A digest of the protocol: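 HTR2A-CHO cells, plated 18 h at 37 C/5% CO2, dye-loaded 1 h at 37 C; compounds in DMSO added by pin tool (agonist mode). Intracellular calcium flux read as kinetic fluorescence on FDSS over 2 min at 1 s intervals.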

Assay [13] deals with Muscarinic acetylcholine receptor M1 (Homo sapiens) (UniProt P11229). The assay is described as follows: Cholinergic receptor muscarinic 1 (CHRM1) small molecule antagonists, cell-based qHTS assay (AID 1963588). Further: nearly all actives have a fitted effect of over 40% in size. A digest of the protocol:
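CHRM1-CHO calcium-flux assay, antagonist mode. Cells were seeded 18 h, dye-loaded 1 h at 37 C and given compound for 5 min at RT, then acetylcholine was added at 50nM. FDSS fluorescence was read 3 min; 15 concentrations, three runs.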

The target is the same in assay [14]. Description: Cholinergic receptor muscarinic 1 (CHRM1) small molecule agonists, cell-based qHTS assay (AID 1963589). Further: nearly all actives have a fitted effect of over 35% in size. Put shortly:
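Agonist-mode qHTS in CHO cells stably carrying human muscarinic M1. Intracellular calcium is tracked by fluorescence every second after compound transfer; each compound runs at 15 concentrations in three independent runs.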

Assay [15] can be described thus: cAMP Responsive Elements (CRE) small molecule agonists, cell-based qHTS assay (AID 1963590). A digest of the protocol:
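Agonist mode qHTS in CRE-bla HEK 293T cells: compounds dosed from DMSO for 3 h at 37 C/5% CO2, followed by LiveBLAzer B/G FRET substrate for 2 h at room temperature.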

The nature of assay [16]: cAMP Responsive Elements (CRE) small molecule antagonists, cell-based qHTS assay (AID 1963591; active means well fitted inhibition curve with a large enough effect in the signal ratio in the repeat runs, not every such curve was filed as active; the % refers to the signal ratio; further: potency means the concentration at half of the fitted maximal effect). Put shortly:
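Antagonist mode: test compounds are co-incubated with the adenylyl cyclase activator NKH477 (0.25 uM final) on CRE-bla HEK293T cells for 3 h at 37 °C, followed by LiveBLAzer substrate loading.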

In assay [17] the target is Beta-2 adrenergic receptor (Homo sapiens) (UniProt P07550). The assay is described as follows: Adrenergic beta2 receptor (ADRB2) small molecule antagonists, cell-based qHTS assay (AID 1963592). Further: series mostly up to about 92 µM; nearly all actives have a fitted effect of over 50% in size. Put shortly:
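Cells (CHO, stable ADRB2 overexpression) incubated 18-20hr at 37C; compounds added from DMSO; agonist mix (1nM isoproterenol, 100uM IBMX, 25uM Ro-20-1724) added; 0.5hr RT; d2-cAMP and anti-cAMP-cryptate added; 1hr RT; 665/615 nm read.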

Assay [18] has as its target D(2) dopamine receptor (Homo sapiens) (UniProt P14416). The assay is described as follows: Dopamine D2 receptor (DRD2) small molecule antagonists, cell-based qHTS assay (AID 1963595; active means well fitted inhibition curve with a large enough effect in the signal ratio in the repeat runs, with a control signal flat; the % refers to the signal ratio). Put shortly:
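Cells were plated and grown for 24 h at 37 °C. Ro20-1724 (0.1 mM final) went in first, then compound for 10 min. NKH477 (200 nM) with quinpirole (12 nM) followed for 30 min at RT, then HTRF detection reagents for 1 h.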

Assay [19] concerns the target Beta-2 adrenergic receptor (Homo sapiens) (UniProt P07550). Description: Adrenergic beta2 receptor (ADRB2) small molecule agonists, cell-based qHTS assay (AID 1963593).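 Further: CHO cells stably overexpressing human ADRB2.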 Put shortly:
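CHO cells stably over-expressing ADRB2 were plated overnight at 37C, then dosed with compounds plus a stimulation mix containing 100uM IBMX and 25uM Ro-20-1724 for 0.5hr at room temperature. cAMP was measured by HTRF competition, 1hr.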

For assay [20], the target named is D(2) dopamine receptor (Homo sapiens) (UniProt P14416). The assay is described as follows: Dopamine D2 receptor (DRD2) small molecule agonists, cell-based qHTS assay (AID 1963594). Further: nearly all actives have a fitted effect of over 35% in size. Put shortly: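 HEK293 cells stably expressing DRD2 were cultured 24 h at 37 C, then given Ro20-1724 (0.1 mM final) and compounds for 10 min at room temperature. NKH477 (200nM) was then added for 30 min. cAMP was read by HTRF.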
D(2) dopamine receptor (Homo sapiens), sequence (P14416 whole entry, looked up): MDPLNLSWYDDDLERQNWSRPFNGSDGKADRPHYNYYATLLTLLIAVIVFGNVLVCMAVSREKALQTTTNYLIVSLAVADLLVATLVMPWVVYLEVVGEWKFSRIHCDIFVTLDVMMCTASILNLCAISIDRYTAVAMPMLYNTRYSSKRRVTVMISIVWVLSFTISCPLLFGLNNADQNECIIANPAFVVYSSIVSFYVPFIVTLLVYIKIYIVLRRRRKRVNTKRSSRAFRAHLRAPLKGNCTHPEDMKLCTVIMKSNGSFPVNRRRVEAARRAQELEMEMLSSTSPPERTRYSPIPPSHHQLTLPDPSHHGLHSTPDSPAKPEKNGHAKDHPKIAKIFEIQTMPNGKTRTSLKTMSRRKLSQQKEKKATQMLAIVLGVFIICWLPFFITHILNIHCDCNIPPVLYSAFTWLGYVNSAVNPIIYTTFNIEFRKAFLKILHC

Gonadotropin-releasing hormone receptor (Homo sapiens), sequence (P30968 whole entry, looked up): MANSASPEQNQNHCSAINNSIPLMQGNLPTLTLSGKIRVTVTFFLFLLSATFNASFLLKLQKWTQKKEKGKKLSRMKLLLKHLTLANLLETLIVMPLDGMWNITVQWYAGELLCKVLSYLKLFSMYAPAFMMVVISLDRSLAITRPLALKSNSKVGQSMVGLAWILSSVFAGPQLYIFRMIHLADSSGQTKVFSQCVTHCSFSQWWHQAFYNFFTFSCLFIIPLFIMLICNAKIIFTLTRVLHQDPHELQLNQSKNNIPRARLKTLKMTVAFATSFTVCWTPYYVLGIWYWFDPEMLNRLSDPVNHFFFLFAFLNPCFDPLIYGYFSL
Muscarinic acetylcholine receptor M1 (Homo sapiens), sequence (P11229 whole entry, looked up): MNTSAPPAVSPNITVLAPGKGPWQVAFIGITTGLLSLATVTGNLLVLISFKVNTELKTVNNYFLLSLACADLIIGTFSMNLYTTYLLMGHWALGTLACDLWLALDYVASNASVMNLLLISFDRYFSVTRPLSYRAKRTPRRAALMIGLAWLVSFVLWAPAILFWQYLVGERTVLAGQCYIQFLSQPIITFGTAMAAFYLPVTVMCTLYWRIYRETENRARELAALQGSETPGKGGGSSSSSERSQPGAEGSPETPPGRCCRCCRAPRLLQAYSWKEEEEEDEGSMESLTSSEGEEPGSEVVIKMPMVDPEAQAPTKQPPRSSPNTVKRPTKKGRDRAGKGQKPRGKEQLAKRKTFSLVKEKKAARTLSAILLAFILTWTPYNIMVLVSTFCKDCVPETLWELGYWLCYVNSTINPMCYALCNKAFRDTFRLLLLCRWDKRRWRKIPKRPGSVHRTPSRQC
Beta-2 adrenergic receptor (Homo sapiens), sequence (P07550 whole entry, looked up): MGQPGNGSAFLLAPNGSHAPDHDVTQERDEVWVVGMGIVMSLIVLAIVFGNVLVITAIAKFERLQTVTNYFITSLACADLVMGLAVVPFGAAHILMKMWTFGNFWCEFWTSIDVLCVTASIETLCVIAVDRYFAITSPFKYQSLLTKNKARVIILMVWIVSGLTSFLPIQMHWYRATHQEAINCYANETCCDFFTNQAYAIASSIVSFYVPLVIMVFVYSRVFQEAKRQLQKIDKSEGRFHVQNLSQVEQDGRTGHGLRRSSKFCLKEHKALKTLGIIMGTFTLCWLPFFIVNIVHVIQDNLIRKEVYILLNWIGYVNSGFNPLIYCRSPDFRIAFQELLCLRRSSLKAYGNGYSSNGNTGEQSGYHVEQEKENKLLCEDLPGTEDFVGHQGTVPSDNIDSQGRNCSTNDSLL
KiSS-1 receptor (Homo sapiens), sequence (Q969F8 whole entry, looked up): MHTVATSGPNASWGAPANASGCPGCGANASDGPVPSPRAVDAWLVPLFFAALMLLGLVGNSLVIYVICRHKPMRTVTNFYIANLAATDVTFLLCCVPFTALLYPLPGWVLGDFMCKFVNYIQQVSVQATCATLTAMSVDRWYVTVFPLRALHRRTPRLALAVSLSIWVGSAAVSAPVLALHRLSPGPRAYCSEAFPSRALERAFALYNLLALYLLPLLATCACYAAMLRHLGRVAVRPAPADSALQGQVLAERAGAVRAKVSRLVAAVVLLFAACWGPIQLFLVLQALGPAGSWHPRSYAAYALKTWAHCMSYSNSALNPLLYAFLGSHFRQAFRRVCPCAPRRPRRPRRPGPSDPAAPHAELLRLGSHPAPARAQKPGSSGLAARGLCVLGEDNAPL
5-hydroxytryptamine receptor 2A (Homo sapiens), sequence (P28223 whole entry, looked up): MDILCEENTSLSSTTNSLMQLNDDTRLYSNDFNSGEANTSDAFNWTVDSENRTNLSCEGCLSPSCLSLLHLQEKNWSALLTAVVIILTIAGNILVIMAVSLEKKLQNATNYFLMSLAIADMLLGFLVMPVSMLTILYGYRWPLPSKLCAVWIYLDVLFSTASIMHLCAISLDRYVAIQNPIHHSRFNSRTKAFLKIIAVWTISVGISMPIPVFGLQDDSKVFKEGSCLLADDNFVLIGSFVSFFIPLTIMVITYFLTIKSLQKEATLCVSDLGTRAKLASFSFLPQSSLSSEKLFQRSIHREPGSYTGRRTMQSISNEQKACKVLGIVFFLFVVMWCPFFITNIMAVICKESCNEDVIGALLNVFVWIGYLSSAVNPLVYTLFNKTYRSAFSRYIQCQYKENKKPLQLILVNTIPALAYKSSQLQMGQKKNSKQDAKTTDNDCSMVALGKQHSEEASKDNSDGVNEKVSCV

In the case of `O=C(Cn1ccnc1[N+](=O)[O-])NCc1ccccc1`, the Potency entry in assay [1], in [2], in assay [3], in [4], in assay [5] and in assay [6] was “inactive” in each case. Further, the Potency result in assay [7], in assay [8], in assay [9], in assay [10], in assay [11] and in [12] was “inactive” each time. Further, the Potency result in assay [13], in assay [14], in assay [15], in assay [16], in [17] and in assay [18] was “inactive” each time.

As for `CC(C)=CCC[C@H](C)CC=O`, the Potency entry in assay [1], in assay [2], in assay [3], in assay [4], in [5] and in assay [6] was “inactive” each time. In addition, the Potency result in [7], in assay [8], in assay [9], in assay [10], in assay [11] and in assay [15] was “inactive” throughout. Also, the Potency result in assay [17], in assay [19], in [20] and in assay [18] was “inactive” in each case.

For the molecule `O=S(=O)(O)CCS`, the Potency entry in assay [1], in assay [2], in assay [3], in assay [4], in [5] and in [6] was “inactive” throughout. The Potency result in [7], in assay [8], in assay [9], in assay [10], in assay [11] and in assay [15] was “inactive” throughout. In addition, the Potency result in assay [16], in assay [17] and in assay [20] was “inactive” in each case.

On to `CO[Si](CCCNCCC[Si](OC)(OC)OC)(OC)OC`, for which the Potency result in assay [1], in assay [2], in assay [3], in assay [4], in assay [5] and in assay [6] was “inactive” in each case. Moreover, the Potency entry in assay [7], in assay [8], in assay [9], in assay [10], in [11] and in assay [12] was “inactive” throughout. The Potency entry in assay [13], in assay [14], in assay [15], in assay [16], in assay [19] and in [20] was “inactive” each time. Besides, in assay [18], the Potency entry is “inactive”.

Regarding `CC(=O)O[C@]1(C(C)=O)CC[C@H]2[C@@H]3C=C(C)C4=CC(=O)CC[C@]4(C)[C@H]3CC[C@@]21C`, the Potency result in assay [1], in assay [2], in assay [3], in [4], in assay [5] and in [6] was “inactive” throughout. For the same molecule, the Potency entry in assay [7], in [8], in [9], in assay [10], in [11] and in assay [17] was “inactive” in each case. Besides, the Potency entry in [19], in assay [20] and in [18] was “inactive” throughout.

`CC[C@H]1CN2CCc3cc(OC)c(OC)cc3[C@@H]2C[C@@H]1C[C@H]1NCCc2cc(OC)c(OC)cc21`: the figures for the Potency in [1] and in assay [16] were 274 nM (active) and 1680 nM (active), respectively. The Potency result in assay [2], in assay [3], in assay [4], in assay [5], in [6] and in assay [7] was “inactive” each time. Moreover, the Potency entry in [8], in [9], in assay [10], in assay [11], in [15] and in assay [17] was “inactive” throughout. The Potency result in [19], in [20] and in assay [18] was “inactive” in each case.

Consider `CC(N)CN` (stereo unspecified), for which the Potency entry in [1], in assay [2], in assay [3], in assay [4], in assay [5] and in assay [6] was “inactive” throughout. For the same molecule, the Potency entry in assay [7], in assay [8], in assay [9], in [10], in assay [11] and in assay [12] was “inactive” throughout. Further, the Potency entry in assay [13], in assay [14], in assay [15], in assay [16], in assay [19] and in assay [20] was “inactive” throughout. For the same molecule, the Potency entry in [18] was “inactive”.

Take `COc1cc(CCC(C)=O)ccc1O`: the Potency entry in assay [1], in assay [2], in [3], in assay [4], in assay [5] and in assay [6] was “inactive” each time. Besides, the Potency result in assay [7], in assay [8], in assay [9], in assay [10], in assay [11] and in assay [12] was “inactive” each time. The Potency result in [13], in [16], in [17], in [19] and in [20] was “inactive” each time.
